Laboratory results as given in PubChem BioAssay (Tox21).
Inconclusive results are not listed. A call without a number means that no potency is given here. Activity calls are given as the source filed them. The call rests on the fitted dose curve; in most records, active means well fitted activation curve with a large enough effect in the repeat runs; inconclusive means weak or mixed curves; inactive means flat fitted curve, though single readings scatter.

Test: A CellTox Green Cytotoxicity Assay to monitor cytotoxicity in HepG2 cells - 32 hour (AID 1224883); further: nearly all actives have a fitted effect of over 50% in size
Settings: CellTox Green fluorescence; series mostly up to 76.8 µM
Text: National Center for Advancing Translational Sciences [NCATS]
NIH Chemical Genomics Center [NCGC]
U.S. Environmental Protection Agency [EPA]
National Institutes of Environmental Health Sciences [NIEHS]
National Toxicology Program [NTP]
Cell-based models are critical for drug discovery. Determining the natural cytotoxic effects resulting from test compounds is an essential research activity. A CellTox Green Cytotoxicity Assay to monitor cytotoxicity in real time of continues cell culture during 40 hours of the compound treatment was used to screen Tox21 10K library compounds in HepG2 cells. CellTox Green Cytotoxicity Assay is a nonlytic, homogeneous, biofluorescent method to measure cytotoxicity in cell culture after experimental manipulation. The assay system uses a proprietary asymmetric cyanine dye that is excluded from viable cells but preferentially stains the dead cell's DNA. […] Viable cells produce no appreciable increases in fluorescence. Therefore, the fluorescence signal produced by the binding interaction with dead cell DNA is proportional to cytotoxicity.
The mixture of HepG2 cell suspension and reagents were dispensed at 600cells/6 ul/well in 1536-well tissue culture treated black solid bottom plates using a Multidrop dispenser. After the assay plates were incubated at a 37 C/5% CO2 incubator for 5 hours, 23 nL of compounds dissolved in DMSO, positive and negative controls was transferred to the assay plate by a pintool work station. The plates were incubated at 37 C for 40 hours. The fluorescence intensity were measured at 0h, 8h, 16h, 24h, 32h and 40h time points using ViewLux plate reader during compound treatment.

Row | SMILES | Potency | cytotoxicity increase
1 | N#Cc1ccccc1C#N | inactive | –
2 | CN1CCN(C(=O)C2CCCCC2)CC1 | inactive | –
3 | CCCC(=O)CC | inactive | –
4 | CCCCN(CCCC)CCCCCCN(CCCC)CCCC | inactive | –
5 | Cc1cc(C)c(C)c(C)c1 | inactive | –
6 | CN(C)CCc1c[nH]c2ccc(CS(=O)(=O)N3CCCC3)cc12 | inactive | –
7 | C=CCCCCCCCCOC(C)=O | inactive | –
8 | Cc1ccc2ccccc2n1 | inactive | –
9 | c1cc2ccc3ccc4ccc5cccc6c(c1)c2c3c4c56 | – | -14.8% [at 2.72 µM] (inactive)
10 | O=C[C@@H](O)[C@H](O)[C@H](O)CO | inactive | –
11 | CCNC(=O)C(C)OC(=O)Nc1ccccc1 (stereo not given) | inactive | –
12 | Cc1ccc(NC(N)=O)cc1 | inactive | –
13 | O=P(O)(O)C(O)(Cc1cccnc1)P(=O)(O)O | inactive | –
14 | Cc1ccccc1OCC(=O)O | inactive | –
15 | O=Cc1ccccc1S(=O)(=O)O | inactive | –
16 | CNC(C)=O | inactive | –
17 | CCCCCCCCS(=O)(=O)O | inactive | –
18 | O=C(O)CCCCCCCCCC(=O)O | inactive | –
19 | O=C1Nc2ccccc2C1=O | inactive | –
20 | CCCCCCCCCCCCCC(=O)OCC | inactive | –

Row | SMILES | Potency | cytotoxicity increase
21 | CC(C)(C)C(=O)CC(=O)C(C)(C)C | inactive | –
22 | O=Cc1ccc(C(=O)O)cc1 | inactive | –
23 | CC(C)(O)c1ccc(C(C)(C)O)cc1 | inactive | –
24 | N#CC1(N)CCCCC1 | inactive | –
25 | NC[C@H]1O[C@H](O[C@H]2[C@H](O)[C@@H](O[C@H]3O[C@H](CO)[C@@H](O)[C@H](N)[C@H]3O)[C@H](N)C[C@@H]2N)[C@H](N)[C@@H](O)[C@@H]1O | – | -2.59% [at 15.8 µM] (inactive)
26 | CC(C)(C)c1ccc(C(=O)CCCCl)cc1 | inactive | –
27 | Cc1cc(C)c(N)c(Cl)c1 | inactive | –
28 | CC(C)(C)OC=O | inactive | –
29 | Cc1ccc(S(=O)(=O)NC(=O)NN2CC3CCCC3C2)cc1 (stereo not given) | inactive | –
30 | C/C=C(\C)C(=O)OC/C=C(\C)CCC=C(C)C | inactive | –
31 | NNC(=O)CCCCC(=O)NN | inactive | –
32 | O=C1CC2(CCCC2)CC(=O)N1CCNCC1COc2ccccc2O1 (stereo not given) | inactive | –
33 | O=C(O)Cc1c(Cl)ccc(Cl)c1Cl | inactive | –
34 | C/C(Cl)=C/CCl | inactive | –
35 | Cc1ccc2cccnc2c1 | inactive | –
36 | CCN1CCN(C(=O)N[C@@H](C(=O)N[C@@H]2C(=O)N3[C@@H]2SC(C)(C)[C@H]3C(=O)O)c2ccccc2)C(=O)C1=O | inactive | –
37 | CC(O)CCCCn1c(=O)c2c(ncn2C)n(C)c1=O (stereo not given) | inactive | –
38 | COc1ccc(Cl)cc1C | inactive | –
39 | CCCCCCCCCCCCCCCC/C=C/C1CC(=O)OC1=O (stereo not given) | inactive | –
40 | N#Cc1cc(NC(=O)C(=O)O)c(Cl)c(NC(=O)C(=O)O)c1 | inactive | –
